Shown are actives, neighbours in structure and some others; about 2.5% of the full set was active somewhere.
Cruzain noTriton: qHTS Assay for Promiscuous and Specific Inhibitors of Cruzain (without detergent); Cruzipain (Trypanosoma cruzi), P25779; purified cruzain, Z-FR-AMC fluorescence, no detergent; Potency, µM, for the others: max response, negative = inhibition, hits mostly inhibitors; 2.3% of 200,000 active;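 note: plate controls were enzyme without inhibitor for no effect and buffer without enzyme for full effect; nearly all actives have a fitted effect of over 40% in size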
Target sequence (P25779 123-467 limits assumed): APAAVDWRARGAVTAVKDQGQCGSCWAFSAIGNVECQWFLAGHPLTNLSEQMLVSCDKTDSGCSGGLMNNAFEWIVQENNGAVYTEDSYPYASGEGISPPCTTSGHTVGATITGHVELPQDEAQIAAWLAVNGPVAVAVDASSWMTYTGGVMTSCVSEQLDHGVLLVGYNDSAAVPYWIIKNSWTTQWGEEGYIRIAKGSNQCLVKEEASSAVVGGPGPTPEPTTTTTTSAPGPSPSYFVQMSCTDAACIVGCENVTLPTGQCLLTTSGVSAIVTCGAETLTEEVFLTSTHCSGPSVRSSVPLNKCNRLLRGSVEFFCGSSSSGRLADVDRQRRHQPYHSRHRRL
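Detergent-free condition (0.00005% Triton X-100) in acetate buffer pH 5.5 with DTT. 1.5 nM enzyme and compound were pre-mixed 15 min, then 2 uM Z-FR-AMC substrate added; reaction progress from fluorescence change between first and third reads (60 s).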
Cruzain inh Det: qHTS Assay for Promiscuous and Specific Inhibitors of Cruzain (with detergent); purified cruzain, Z-FR-AMC fluorescence, 0.01% Triton; Potency, µM, for inactives: max response, negative = inhibition, most hits filed as inhibitors; 0.43% of 200,000 active; AID 1478, 2009;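 note: plate controls were neutral wells for no effect and buffer without enzyme for full effect; nearly all actives have a fitted effect of over 40% in size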
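Z-FR-AMC hydrolysis (2 uM substrate) by cruzain (1.5 nM) monitored kinetically at ex 360/em 450 nm after 15 min room-temperature compound exposure; 0.01% Triton X-100, pH 5.5, 5 mM DTT.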
* marks the source's active call; other numbers are inactive results; ? = inconclusive. Calls come from the whole dose curve; as a rule, active = well fitted curve in the direction sought with a large enough effect; inconclusive = small, poorly fitted or top-dose-only effect, or another doubt; inactive = no such curve, though single readings can be large; an effect the other way counts as inactive or inconclusive. Potency is the fitted concentration of half-maximal effect.

SMILES | Cruzain noTriton | Cruzain inh Det
Cc1ccc(S(=O)(=O)Oc2ccc(N=Nc3ccc(-c4ccc(N=Nc5c(O)ccc6cc(S(=O)(=O)O)cc(S(=O)(=O)O)c56)c(C)c4)cc3C)cc2)cc1 | ? | 13µM*
COc1cccc(/C=C/c2nc(C#N)c(N3CCN(C)CC3)o2)c1 | 3.2µM* | 25µM*
COc1ccccc1NC(=O)C1CCN(S(=O)(=O)c2ccc3c(c2)oc(=O)n3C)CC1 | 0% | -2%
COc1cc(Cl)c(C)cc1NC(c1ccccc1)c1nnc(-c2ccccc2Cl)o1 (centres undefined) | 16µM* | -1%
CCCCCn1c(CCNC(=O)c2cccc(C)c2)nc2ccccc21 | 6% | 13µM*
O=C(COc1ccc2ccccc2c1)Nc1cccc(C(=O)Nc2ccccc2C(=O)O)c1 | ? | 32µM*
Nc1c(-c2cccs2)cnn1-c1nc(-c2ccc(Cl)cc2Cl)cs1 | 25µM* | 0%
Cc1ccc(C)c(CN2C(=O)c3ccccc3S(=O)(=O)c3ccc(C(=O)Nc4ccccc4C(F)(F)F)cc32)c1 | ? | -5%
COc1cc2nc(Nc3cccc(F)c3)nc(N)c2cc1OC | -4% | -28%
CCCCCCc1cc2cc(-c3nnc(-c4ccccc4O)o3)c(=O)oc2cc1O | -10% | -2%
COc1ccc2c(c1)O[C@H](c1ccc3c(c1)OCO3)[C@@H](OC(=O)NCc1ccco1)C2=O | -10% | 2%
CCOC(=O)/C(=C\C=C\c1ccccc1)NC(=O)c1ccccc1 | -19% | -25%
O=C(Nc1ccccc1)c1ccc(OC(=O)c2cc3ccccc3o2)cc1 | 13µM* | 8%
Cc1ccc(Cc2cnc(NC(=O)c3ccco3)s2)cc1 | -9% | -1%
COc1ccc(CCNC(=O)C2CCCN(c3nc4c(C)cc(C)cc4s3)C2)cc1OC (centres undefined) | ? | -2%
COc1ccc(-c2csc(N3C(=O)CNC3=S)n2)cc1 | ? | -2%
COc1ccc(-c2cc3ccccc3c(=O)o2)cc1 | 23% | 0%
Cc1cc(C)cc(OCCSc2nc3ccc(NC(=O)c4cccs4)cc3s2)c1 | 20µM* | -2%
Cc1cc(-c2ccc(N=Nc3ccc4c(S(=O)(=O)O)cc(S(=O)(=O)O)c(N)c4c3O)c(C)c2)ccc1N=Nc1ccc2c(S(=O)(=O)O)cc(S(=O)(=O)O)c(N)c2c1O | ? | 28µM*
CCc1ccc(NC(=O)Cn2c(=O)n(Cc3nc(C)no3)c(=O)c3cc4c(cc32)OCO4)cc1 | 1% | -3%
O=C(CCN1C(=O)/C(=C/C=C/c2ccccc2)SC1=S)Nc1cccnc1 | ? | -4%
Cn1c(=O)n(C)c2cc(/C=N/NC(=S)NCc3ccccc3)ccc21 | ? | 11µM*
CN1/C(=C\C(=S)NC(=O)c2cccc(Br)c2)C(C)(C)c2ccccc21 | ? | 3.5µM*
CCOC(=O)Cn1c(=O)cc(C(F)(F)C(F)(F)F)c2c(C)nn(CC)c21 | ? | -3%
Nc1nnc(SCC(=O)NCCOc2ccccc2)s1 | ? | 28µM*
SMILES | Cruzain noTriton | Cruzain inh Det
CN1C(=O)C2(SCC(=O)N2c2ccc(F)cc2)c2ccccc21 (centres undefined) | 6% | -3%
Cc1ccc(N(CC(=O)N2CCN(c3ccc(Cl)cc3)CC2)S(=O)(=O)c2c(C)noc2C)cc1 | 3% | -3%
Cc1ccc(-c2csc3ncnc(SCC(=O)c4ccc5c(c4)OCCO5)c23)cc1 | 10µM* | 4%
CCOC(=O)c1cc2c(=O)n3ccccc3nc2n(CC2CCCO2)c1=NC(=O)c1cc(C)cc(C)c1 (centres undefined) | -5% | -2%
CN1CCC[C@@H]1c1cccnc1.O=C(O)c1ccccc1O.O=C([OH2+])c1ccccc1O.O=C([OH2+])c1ccccc1O.O=C([OH2+])c1ccccc1O.[Cu] | 14% | -1%
O=C(CCN1CCOCC1)c1ccc2c(c1)OCCO2 | -14% | -23%
COc1ccc(Cn2c(O)c(C=Nc3ccc(O)cc3)c3ccccc3c2=O)cc1 | 25µM* | -3%
O=C(O)[C@@H](O)[C@@H](O)[C@H](O)[C@H](O)CO | 15% | 1%
COc1ccc(CNC(=O)C2CCN(c3nc4ccccc4[nH]3)CC2)c(OC)c1 | -1% | 2%
CC(NC(=O)C(=O)Nc1c2c(nn1-c1ccccc1)CSC2)c1ccccc1 (centres undefined) | ? | 0%
CCCOc1ccccc1C(=O)Nc1nc2c(s1)CCCC2 | 0% | -8%
COc1ccc(/C=C/c2nc(-c3ccccc3O)n(-c3ccccc3)n2)cc1 | -13% | -6%
CCOC(=O)c1noc2ncnc(Nc3ccc(F)cc3F)c12 | -7% | 7%
O=C(Nc1c(C(=O)N2CCN(c3ccccc3F)CC2)oc2ccccc12)c1ccccc1F | 20µM* | -5%
O=C(Nc1ccc2oc(-c3cccc4ccccc34)nc2c1)c1ncn[nH]1 | ? | -3%
Cc1ccc(-c2nnn(CC(=O)Nc3ccc4nn(-c5ccccc5)nc4c3)n2)o1 | 10µM* | -7%
CC(CNC(=O)C1CCN(S(=O)(=O)c2ccc3c(ccn3C)c2)CC1)c1ccccc1 (centres undefined) | -2% | 0%
Cc1ccc(-c2nc(NC(=O)CSc3ncnc4sc5c(c34)CCC(C)C5)ns2)cc1 (centres undefined) | 8% | -2%
